# PubChem BioAssay AID686978 (National Center for Advancing Translational Sciences (NCATS), 2013)
# In all, about 420,000 compounds went through this assay and about 64,000 (15%) were called active. Inconclusive results (about 27%) are left out. The call rests on the fitted dose curve; in most records, active means well fitted inhibition curve with a large enough effect; inconclusive means small, poorly fitted or top-dose-only effect; inactive means flat fitted curve, though single readings scatter. A selection follows. Entries that show only a call come without a potency.
# Test: qHTS for Inhibitors of human tyrosyl-DNA phosphodiesterase 1 (TDP1): qHTS in cells in absence of CPT; further: nearly all actives have a fitted effect of over 55% in size
# Settings: DT40 Tdp1-/- hTDP1 cells, no CPT, ATP luminescence, 48 h; activity change, negative = growth inhibition: at 46.2 µM (top of the series)
# Procedure, shortened: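 Seeded 400 DT40-hTDP1 cells/well (vehicle DMSO, no 20 nM CPT); pinned compounds; ≥48 hr at 37 °C; CellTiter-Glo luminescence as viability measure.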
# Potency means the concentration at half of the fitted maximal effect.
row,SMILES,Potency
1,Brc1cccc(-c2nnc3n2CCC3)c1,inactive
2,COc1ccc(CNCCCNCc2ccc(OC)c(OC)c2)cc1OC,inactive
3,CC(/C=N/NC(=O)c1cc(-c2ccc3ccccc3c2)n[nH]1)=C\c1ccco1,23.1 µM (active)
4,Nc1nc(N)c(N=O)c(N)n1,inactive
5,Cc1cccc(C(=O)Nc2ccc(Oc3cnccn3)cc2)c1,inactive
6,CC(=O)NC(CC(=O)Nc1nccs1)c1ccccc1 (stereo not drawn),inactive
7,CCOC(=O)c1ccc(-n2c(CCC(=O)O)ccc2-c2ccccc2)cc1,inactive
8,Cc1c(Nc2nc3ccccc3nc2NS(=O)(=O)c2cccs2)c(=O)n(-c2ccccc2)n1C,inactive
9,C#CCOCCOCCOCCNc1nc(N2CCN(C(=O)[C@H](CCCCN)n3cc(CCC(=O)O)nn3)CC2)nc(N2CCN(C(=O)[C@H](CCCCN)n3cc(CC(C)O)nn3)CC2)n1 (stereo partly drawn),inactive
10,O=C(CN1C(=O)NC2(CCCC2)C1=O)NCC1CCCO1 (stereo not drawn),inactive
11,CCc1ccc2ncc3c(-c4ccc(C)cc4)nn(CC(=O)NCc4ccccc4)c3c2c1,inactive
12,Cc1cccc(OCC(=O)Nc2ccc(NC(=O)c3ccco3)c(C)c2)c1,16.4 µM (active)
13,COc1ccccc1NC(=O)CN1CCN(S(=O)(=O)c2ccc(Br)cc2)CC1,inactive
14,NS(=O)(=O)c1ccc(NC(=S)NNC(=O)c2cccs2)cc1,inactive
15,COc1ccccc1NC(=O)c1oc2ccccc2c1NC(=O)COc1ccccc1OC,inactive
16,O=C(C1=C[C@H](c2ccc(C(F)(F)F)cc2)C[C@H](OCc2ccc(CO)cc2)O1)N1CCN(Cc2ccccc2)CC1,13 µM (active)
17,CCOc1ccccc1C1C(C(=O)OC)=CN(C)C=C1C(=O)OC,inactive
18,CCc1cc(C(=O)Nc2nnc(C3CC3)s2)sc1C,inactive
19,O=S(=O)(Nc1ccc(-n2cnnn2)cc1)c1ccc(Cl)cc1,inactive
20,Cc1nnc(SC(C)C(=O)c2c[nH]c3ccccc23)n1C1CC1 (stereo not drawn),inactive
21,CCOC(=O)Cc1cc(=O)[nH]c(=O)[nH]1,inactive
22,Cc1onc(-c2ccccc2)c1-c1nnc(COC(=O)c2ccc(N(C)C)cc2)o1,20.6 µM (active)
23,Cc1ccccc1NC(=O)Cc1nc(COC(=O)c2cccnc2Cl)cs1,inactive
24,O=C(O)c1ccc(Cn2c(=S)[nH]c3cc(Cl)ccc3c2=O)cc1,inactive
25,OCC[C@H]1C[C@H](O)[C@@H](O)[C@]2(CCc3ccccc3O2)O1,inactive

row,SMILES,Potency
1,CC(=O)NS(=O)(=O)c1ccc(NC(=S)NC(=O)C(C)(C)C)cc1,inactive
2,C=CCN(CC=C)S(=O)(=O)c1ccc(C(=O)Nc2sc3c(c2C(N)=O)CCCCC3)cc1,13 µM (active)
3,COc1ccccc1OCC(=O)OCc1cc(-c2ccco2)on1,inactive
4,O=[N+]([O-])c1ccc(Sc2n[nH]c(-c3ccco3)n2)nc1,inactive
5,Cc1ccc2nc(NC(=O)C3CCN(S(=O)(=O)c4ccc5c(c4)oc(=O)n5C)CC3)sc2c1,14.6 µM (active)
6,CCOc1ccc(CCNC(=O)Nc2ccccc2)cc1OCC,inactive
7,Nc1ccc(Cl)c(S(=O)(=O)Nc2ccccc2Cl)c1,inactive
8,O=C(Cn1ncc2c3ccccc3n(Cc3ccccc3)c2c1=O)NCc1ccccn1,inactive
9,COc1cc(NS(=O)(=O)c2ccccc2)ccc1-n1nc(C)cc1C,inactive
10,Cc1nnc(N/N=C/C2CC=CCC2)[nH]c1=O (stereo not drawn),inactive
11,OCC(O)CN(c1ccccc1)c1ccccc1 (stereo not drawn),inactive
12,O=C(NC1(C(F)(F)F)N=C2SCCN2C1=O)c1ccco1 (stereo not drawn),inactive
13,Cc1ccc2nc(NC(=O)CSc3nc(=O)n(CCCN(C)C)c4c3CCC4)sc2c1,13 µM (active)
14,CC(=O)NCCc1ccc(S(=O)(=O)N(C)C2CCS(=O)(=O)C2)cc1 (stereo not drawn),inactive
15,COC(=O)c1cc(OC)c(OC)cc1NC(=O)C1CCCO1 (stereo not drawn),inactive
16,CC(NC(=O)c1ccc(S(=O)(=O)Nc2ccccc2)cc1)c1ccc(S(N)(=O)=O)cc1 (stereo not drawn),inactive
17,COc1ccc(CCNC(=O)c2c3c(nc4ccccc24)C(=O)N(C2CCCCC2)C3)cc1OC,23.1 µM (active)
18,COc1cc(C2C3=C(CCCC3=O)OC3=C2C(=O)CCC3)ccc1OCC(=O)Nc1ccccc1,inactive
19,O=C1/C(=C\c2cccnc2)CN(Cc2ccccc2)C/C1=C\c1cccnc1,1.64 µM (active)
20,O=C(O)CCn1c(SCc2cc(=O)n3ccccc3n2)nc2ccsc2c1=O,inactive
21,Cc1ccccc1Nc1nc(-c2cccnc2)cs1,inactive
22,CC(C)c1nc(-c2ccccn2)no1,inactive
23,O=C(CN(C(=O)c1csnn1)c1cccc(F)c1)NCc1ccc(F)cc1,inactive
24,Clc1ccc(Nc2ncnc3c2nnn3Cc2ccccc2)cc1,inactive
25,COc1ccc(S(=O)(=O)N2CCCCC2)cc1C(=O)NC1CCS(=O)(=O)C1 (stereo not drawn),inactive

row,SMILES,Potency
1,Cn1cnnc1SCC(=O)NNC(=O)COc1ccc(Br)cc1,inactive
2,CC(C)C(c1nnnn1C(C)(C)C)N1CCN(Cc2cccnc2)CC1 (stereo not drawn),inactive
3,COc1cccc(-c2nc(Nc3ccncc3)c3ccccc3n2)c1,10.3 µM (active)
4,COc1ccc(C(=O)CN2C(=O)NC3(CCc4ccccc43)C2=O)c(OC)c1 (stereo not drawn),inactive
5,COc1ccccc1Cc1c(-c2ccc(Cl)cc2)nc2c3ccccc3ccn12,20.6 µM (active)
6,c1ccc2cc3c(NCCN4CCOCC4)ccnc3cc2c1,20.6 µM (active)
7,COC(=O)c1sc(NC(=S)NC(=O)c2ccc(C)cc2)nc1C,inactive
8,O=C(c1cc(-c2ccc(O)cc2)on1)N1CCOCC1,inactive
9,COc1ccc(-n2c(=O)c3ccccc3n(Cc3ccccc3Cl)c2=O)cc1,inactive
10,Cc1cccc2cc(CN(Cc3nnnn3Cc3ccccc3)C3CCCC3)c(=O)[nH]c12,12.6 µM (active)
11,Cc1nc2nc(COc3ccccc3)[nH]n2c(=O)c1C,inactive
12,Nc1nnc(SCC(=O)NCC(=O)Nc2ccc(F)c(F)c2F)s1,inactive
13,COc1cc(N2C(=O)CSC2=S)cc(OC)c1OC,inactive
14,c1ccc2c(Nc3ccncc3)nc(-c3ccoc3)nc2c1,20.6 µM (active)
15,COc1ccc(-c2noc(CSc3ccc(C)cc3)n2)cc1,inactive
16,Cc1ccc(Cl)cc1NC(=O)C1CCN(S(C)(=O)=O)CC1,inactive
17,CCN(CC)S(=O)(=O)c1ccc(Cl)c(C(=O)NCCN2CCOCC2)c1,inactive
18,O=C(O[C@@H]1[C@H](Cc2ccccc2)NS(=O)(=O)[C@H]2C[C@@H]3C=C[C@]12O3)c1ccccc1Br,16.4 µM (active)
19,Cc1cc(OCC(=O)NCC(O)c2ccccc2)c2c(C)c(C)c(=O)oc2c1 (stereo not drawn),inactive
20,CCN(Cc1ccccc1)Cc1c(O)ccc2c(=O)c(-c3ccc(Cl)cc3Cl)coc12,inactive
21,O=C(NNC(=O)c1cccnc1)Nc1ccccc1,inactive
22,CCN(CC)CC(=O)Nc1nn(-c2ccccc2)nc1C(N)=O,inactive
23,CS(=O)(=O)N1CCCC(C(=O)Nc2ccccc2C(F)(F)F)C1 (stereo not drawn),inactive
24,O=C(Nc1ccc(F)cc1)c1cccnc1N1CCOCC1,inactive
25,COC(=O)[C@]1(S(=O)(=O)c2ccccc2)C[C@@H]2ON=C(c3ccc(OC)cc3)[C@@H]2C1,inactive

row,SMILES,Potency
1,Cc1ccc(NC(=O)c2cc3cc(C)ccc3n2C)cc1,inactive
2,CC(C)(C)NC(=O)NC(=O)COC(=O)CCC1CCCCC1,inactive
3,COCC1CCN(C(=O)c2ccc3oc(Cc4ccccc4)nc3c2)C1 (stereo not drawn),inactive
4,COc1cc(OC)c(N2CC(C(=O)Nc3cc(Cl)ccc3N3CCOCC3)CC2=O)cc1Cl (stereo not drawn),3.66 µM (active)
5,CC(C)c1ccc(NC(=O)C2CCN(c3nc(-c4ccc(C(C)C)cc4)no3)CC2)cc1,13 µM (active)
6,CCc1[nH]nc(C(=O)N2CCCC(CNS(=O)(=O)c3cccs3)C2)c1C (stereo not drawn),inactive
7,Cc1cccc(C(=O)OC(C)CN2CCCC2)c1 (stereo not drawn),inactive
8,Cc1nc2cc(NC(=O)[C@@H]3C[C@@H](Sc4ccccn4)CN3Cc3ccccc3C)ccc2s1,inactive
9,CNC(=O)c1nnc(Cc2ccc(Cl)cc2)o1,inactive
10,COc1ccc(CNC(=O)c2cc(C(=O)C3CC3)c[nH]2)cc1,inactive
11,CC(NC(=O)C(=O)N/N=C/c1ccc(Cl)cc1)c1ccccc1 (stereo not drawn),inactive
12,CC1=C(c2ccc(F)cc2)S(=O)(=O)N=C1N1CCC(C(=O)NCCc2ccccc2C)CC1,inactive
13,COc1cc(NS(=O)(=O)c2ccc(N/C=C(\C=O)c3nc4cc(Cl)ccc4o3)cc2)nc(OC)n1,inactive
14,CCCCN(C(=O)C(CCSC)N1C(=O)c2ccccc2C1=O)c1c(N)n(CCC)c(=O)[nH]c1=O (stereo not drawn),inactive
15,CCOc1cc(N2CCOCC2)c(OCC)cc1NC(=O)COc1cccc(Cl)c1,2.59 µM (active)
16,O=C(NCc1ccco1)c1ccc([N+](=O)[O-])cc1Cl,inactive
17,COC(=O)[C@@H](NC(=O)NCc1cccc(OC)c1)C(C)C,inactive
18,Cc1ccccc1Cn1c(=O)[nH]c2ccccc21,inactive
19,COCCCNC(=O)C1CC(=O)N(c2ccc(C)cc2)C1 (stereo not drawn),inactive
20,CN(C)C(=O)CCc1ccc2c3c([nH]c2c1)[C@]1(CCc2ccccc2)[C@@H](C(=O)N2CCCCC2)C[C@H](CC(=O)NCCC2=CCCCC2)C(=O)N1CC3,9.2 µM (active)
21,O=C(COC(=O)CNC(=O)c1ccco1)Nc1ccc(F)cc1,inactive
22,O[C@H]1C[C@H](c2ccc(Cl)cc2)N(Cc2cccs2)C[C@@H]1n1cc(C2CC2)nn1,14.6 µM (active)
23,C/C(=N\Nc1ccc(S(N)(=O)=O)cc1[N+](=O)[O-])c1cccs1,inactive
